Test [1] is described as follows: NCI Yeast Anticancer Drug Screen. Data for the rad50 strain (AID 155).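 Also: 0% = growth of vehicle-only cultures of the same strain.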 The settings on record: S. cerevisiae rad50 strain growth inhibition, hits give high values. The method in brief:
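A DNA repair-deficient yeast mutant serves as the test organism; compound-induced growth inhibition is calculated against vehicle-treated cells.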

Test [2] is described as follows: NCI Yeast Anticancer Drug Screen. Data for the mec2-1 strain (AID 157). Conditions: S. cerevisiae mec2-1 strain, hits give high values. The essentials: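 Each compound was tested on mec2-1 yeast, a strain altered in DNA damage repair or cell cycle control. Growth inhibition is reported relative to vehicle.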
Test [3] in a line: NCI Yeast Anticancer Drug Screen. Data for the sgs1 mgt1 strain (AID 161).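 Also: 0% = growth of cultures given vehicle only.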 The settings on record: S. cerevisiae sgs1 mgt1 strain, hits give high values. The method in brief:
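Inhibition of yeast growth, normalised to vehicle-treated controls, is reported for a strain bearing genetic alterations in DNA damage repair.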

Test [4] is described as follows: NCI Yeast Anticancer Drug Screen. Data for the cln2 rad14 strain (AID 165).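 Also: 0% = growth equal to vehicle treated cultures.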 Conditions: S. cerevisiae cln2 rad14 strain, hits give high values. The essentials: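 Test compounds were added to cln2 rad14 yeast cultures; inhibition of growth was then determined by comparison with vehicle treatment.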
A short description of test [5]: NCI Yeast Anticancer Drug Screen. Data for the bub3 strain (AID 167). Conditions: S. cerevisiae bub3 mutant strain, hits give high values. The essentials:
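Inhibition values come from growth of compound-treated mutant yeast normalised to vehicle-treated controls.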

The nature of test [6]: NCI Yeast Anticancer Drug Screen. Data for the mlh1 rad18 strain (AID 175). Conditions: S. cerevisiae mlh1 rad18 strain growth inhibition, hits give high values. The method in brief:
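Inhibition values reflect reduced growth of mutant yeast versus vehicle-treated controls following compound exposure; the mutations affect DNA damage repair.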

The mark [7] stands for this setting: at 5.0 µM (retest, dose inferred, filed as 0.5).
Setting [8] is: at 50.0 µM (retest, dose inferred, filed as 5.0).

This is part of a sample that, as a whole, favours compounds with a hit. Of some 79,000 tested, about 15% had one in any assay. A number with no mark means an inactive call. Active and inactive are the calls of the source. Rule as the data show it: active = growth inhibition above about 70%; inactive = the rest.

`O=C(Nc1ccc(Cl)cc1)NS(=O)(=O)c1c(-c2ccccc2)oc2ccccc2c1=O`: the growth inhibition in test [1] (setting [7]) was 14%; in test [1] (setting [8]) it was 99% (active); in test [1] (at 50.0 µM), 92.3% (active); in test [2] (setting [7]), 6%; in test [2] (setting [8]), 98% (active); in test [2] (at 50.0 µM), 96.3% (active). The growth inhibition in test [3] (setting [7]) is 7%; in test [3] (setting [8]), 99% (active); in test [3] (at 50.0 µM), 95.5% (active); in test [4] (setting [7]) it was 15%; in test [4] (setting [8]), 98% (active); in test [4] (at 50.0 µM), 93.3% (active). In addition, the growth inhibition in test [5] (setting [7]) is 0%; in test [5] (setting [8]) it was 97% (active); in test [5] (at 50.0 µM), 95.3% (active); in test [6] (setting [7]), 15%; in test [6] (setting [8]), 98% (active); in test [6] (at 50.0 µM), 95.3% (active).
As for `CNC(=O)OCc1c(-c2ccccc2)c(-c2ccccc2)n(-c2ccc(OC)cc2)c1COC(=O)NC`, the growth inhibition in test [1] (setting [7]) was 26%; in test [1] (setting [8]), 96% (active); in test [1] (at 50.0 µM) it was 36.1%; in test [2] (setting [7]) it was 18%; in test [2] (setting [8]), 98% (active); in test [2] (at 50.0 µM), 78.3% (active). The growth inhibition is 20% in test [3] (setting [7]); 98% (active) in test [3] (setting [8]); 82.2% (active) in test [3] (at 50.0 µM); 26% in test [4] (setting [7]); 98% (active) in test [4] (setting [8]); 84.9% (active) in test [4] (at 50.0 µM). The growth inhibition in test [5] (setting [7]) was 17%; in test [5] (setting [8]), 99% (active); in test [5] (at 50.0 µM), 80% (active); in test [6] (setting [7]), 23%; in test [6] (setting [8]), 97% (active); in test [6] (at 50.0 µM), 91% (active).
Take `Cc1ccc(-c2c(C#N)c(-c3ccc(Cl)cc3)c(C#N)c(=O)n2NS(=O)(=O)c2ccccc2)cc1`: the growth inhibition in test [1] (setting [7]) was 38%; in test [1] (setting [8]) it was 50%; in test [1] (at 50.0 µM), 63.2%; in test [2] (setting [7]), 34%; in test [2] (setting [8]) it was 59%; in test [2] (at 50.0 µM), 71% (active). The growth inhibition in test [3] (setting [7]) is 28%; in test [3] (setting [8]), 58%; in test [3] (at 50.0 µM) it was 69%; in test [4] (setting [7]) it was 53%; in test [4] (setting [8]), 60%; in test [4] (at 50.0 µM), 63.6%. Besides, the growth inhibition in test [5] (setting [7]) was 52%; in test [5] (setting [8]) it was 64%; in test [5] (at 50.0 µM), 71% (active); in test [6] (setting [7]), 31%; in test [6] (setting [8]), 49%; in test [6] (at 50.0 µM) it was 74.3% (active).
On to `CC(=O)N1CCCC2=C1CCCCCCCCCC2`, for which the growth inhibition in test [1] (setting [7]) was -7%; in test [1] (setting [8]), 4%; in test [1] (at 50.0 µM), 49.4%; in test [2] (setting [7]), -6%; in test [2] (setting [8]), -5%; in test [2] (at 50.0 µM) it was 27.9%. In addition, the growth inhibition in test [3] (setting [7]) is -3%; in test [3] (setting [8]), 1%; in test [3] (at 50.0 µM), 70.6% (active); in test [4] (setting [7]) it was 3%; in test [4] (setting [8]), -9%; in test [4] (at 50.0 µM), 22.9%. In addition, the growth inhibition was -12% in test [5] (setting [7]); -21% in test [5] (setting [8]); 29.2% in test [5] (at 50.0 µM); -6% in test [6] (setting [7]); -2% in test [6] (setting [8]); 13.8% in test [6] (at 50.0 µM).
Consider `CC(=O)OC(C)(C)N=Nc1ccc(Br)cc1`, for which the growth inhibition in test [1] (setting [7]) was 86% (active); in test [1] (setting [8]), 99% (active); in test [1] (at 50.0 µM) it was 97.9% (active); in test [2] (setting [7]), 31%; in test [2] (setting [8]), 99% (active); in test [2] (at 50.0 µM), 98.1% (active). Besides, the growth inhibition in test [3] (setting [7]) is 60%; in test [3] (setting [8]) it was 97% (active); in test [3] (at 50.0 µM), 98.2% (active); in test [4] (setting [7]) it was 51%; in test [4] (setting [8]) it was 94% (active); in test [4] (at 50.0 µM), 97.3% (active). Further, the growth inhibition in test [5] (setting [7]) is 78% (active); in test [5] (setting [8]), 99% (active); in test [5] (at 50.0 µM), 97.2% (active); in test [6] (setting [7]), 63%; in test [6] (setting [8]), 99% (active); in test [6] (at 50.0 µM) it was 98.2% (active).
As for `C=CCCCCCCCCC(=O)OCC=C`, the growth inhibition in test [1] (setting [7]) was 0%; in test [1] (setting [8]) it was 4%; in test [1] (at 50.0 µM), -2.1%; in test [2] (setting [7]), 6%; in test [2] (setting [8]), 3%; in test [2] (at 50.0 µM) it was -18.1%. Moreover, the growth inhibition in test [3] (setting [7]) was 4%; in test [3] (setting [8]) it was 9%; in test [3] (at 50.0 µM), 16.4%; in test [4] (setting [7]), 0%; in test [4] (setting [8]), 0%; in test [4] (at 50.0 µM) it was 26.6%. Further, the growth inhibition was -3% in test [5] (setting [7]); -4% in test [5] (setting [8]); 10.9% in test [5] (at 50.0 µM); -2% in test [6] (setting [7]); -1% in test [6] (setting [8]); 9.2% in test [6] (at 50.0 µM).
Consider `N#CC(C#N)=C(C1CC1)C1CC1`, for which the growth inhibition in test [1] (setting [7]) was -76%; in test [1] (setting [8]), 96% (active); in test [1] (at 50.0 µM) it was 0.4%; in test [2] (setting [7]), -42%; in test [2] (setting [8]) it was 94% (active); in test [2] (at 50.0 µM) it was -2.5%. For the same compound, the growth inhibition in test [3] (setting [7]) was -47%; in test [3] (setting [8]), 96% (active); in test [3] (at 50.0 µM), -1.9%; in test [4] (setting [7]) it was -56%; in test [4] (setting [8]), 92% (active); in test [4] (at 50.0 µM) it was 41.4%. Moreover, the growth inhibition in test [5] (setting [7]) was -59%; in test [5] (setting [8]), 93% (active); in test [5] (at 50.0 µM), 11.8%; in test [6] (setting [7]), -95%; in test [6] (setting [8]), 94% (active); in test [6] (at 50.0 µM), -21.9%.
In the case of `COc1ccc(-c2c(-c3ccccc3)c(C)nc3[nH]c(=S)[nH]c(=S)c23)cc1OC`, the growth inhibition in test [1] (setting [7]) was -4%; in test [1] (setting [8]) it was 69%; in test [1] (at 50.0 µM) it was 92.2% (active); in test [2] (setting [7]) it was -2%; in test [2] (setting [8]), 58%; in test [2] (at 50.0 µM) it was 92.8% (active). Besides, the growth inhibition in test [3] (setting [7]) was 7%; in test [3] (setting [8]) it was 89% (active); in test [3] (at 50.0 µM), 94.4% (active); in test [4] (setting [7]) it was 7%; in test [4] (setting [8]), 81% (active); in test [4] (at 50.0 µM), 93.2% (active). Further, the growth inhibition was 0% in test [5] (setting [7]); 91% (active) in test [5] (setting [8]); 69.8% in test [5] (at 50.0 µM); -30% in test [6] (setting [7]); 79% (active) in test [6] (setting [8]); 94.9% (active) in test [6] (at 50.0 µM).
As to `C=C1CC2(OC1=O)C(=O)N(C)c1ccccc12` (stereo not given), the growth inhibition in test [1] (setting [7]) is -118%; in test [1] (setting [8]), 63%; in test [1] (at 50.0 µM), 84.5% (active); in test [2] (setting [7]), -31%; in test [2] (setting [8]), 52%; in test [2] (at 50.0 µM), 87.5% (active). Further, the growth inhibition was -38% in test [3] (setting [7]); 67% in test [3] (setting [8]); 82.6% (active) in test [3] (at 50.0 µM); -49% in test [4] (setting [7]); 22% in test [4] (setting [8]); 15% in test [4] (at 50.0 µM). Also, the growth inhibition in test [5] (setting [7]) is -47%; in test [5] (setting [8]), 73% (active); in test [5] (at 50.0 µM) it was 88.2% (active); in test [6] (setting [7]), -111%; in test [6] (setting [8]) it was 71% (active); in test [6] (at 50.0 µM) it was 91.7% (active).
Take `Oc1cc(Cc2ccccc2)c(Cc2ccccc2)cc1O`: the growth inhibition in test [1] (setting [7]) is -32%; in test [1] (setting [8]), 96% (active); in test [1] (at 50.0 µM) it was 89.2% (active); in test [2] (setting [7]) it was -26%; in test [2] (setting [8]), 98% (active); in test [2] (at 50.0 µM), 91% (active). Moreover, the growth inhibition in test [3] (setting [7]) was -8%; in test [3] (setting [8]), 96% (active); in test [3] (at 50.0 µM) it was 92.1% (active); in test [4] (setting [7]), -1%; in test [4] (setting [8]), 97% (active); in test [4] (at 50.0 µM), 89.8% (active). Also, the growth inhibition in test [5] (setting [7]) was -23%; in test [5] (setting [8]) it was 97% (active); in test [5] (at 50.0 µM), 91.5% (active); in test [6] (setting [7]) it was -43%; in test [6] (setting [8]), 96% (active); in test [6] (at 50.0 µM), 88.2% (active).

These data come from PubChem BioAssay (NCI).
